Data published in PubChem BioAssay (NCI).
“And” between values parts separate entries of the source, which are not always exact repeats. Equal entries are not always repeated. The panel holds about 83,000 compounds, 20% with a hit somewhere; the sample as a whole holds those more often.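 Assay: single dose, 48 h. Readout: percent growth (0 = no net growth; negative = cell death). Active: <10.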 The source made the active and inactive calls.

Legend:
Assay in all cases: NCI-60 one-dose screen, 48 h (100 = growth as untreated, 0 = no growth, -100 = all killed)
Conditions in all cases: 10 µM unless noted
HCT-15 colon = test system: HCT-15 colon
HT29 colon = test system: HT29 colon
SNB-75 CNS = test system: SNB-75 CNS
SNB-19 CNS = test system: SNB-19 CNS
U251 CNS = test system: U251 CNS
PC-3 prostate = test system: PC-3 prostate
SK-MEL-5 melanoma = test system: SK-MEL-5 melanoma
UACC-62 melanoma = test system: UACC-62 melanoma
LOX IMVI melanoma = test system: LOX IMVI melanoma
SK-MEL-28 melanoma = test system: SK-MEL-28 melanoma

Measured: growth

CN1CCN(Cc2ccc(NC(=O)c3cccc(C#Cc4c(N)ncc5ccc(F)cc45)c3)cc2C(F)(F)F)CC1
active: HCT-15 colon -77.9% | HT29 colon -56.1% | SNB-75 CNS -92.4% | SNB-19 CNS -85.9% | U251 CNS -67.9% | PC-3 prostate -19.2% | SK-MEL-5 melanoma -83.1% | UACC-62 melanoma -51.1% | LOX IMVI melanoma -97.9% | SK-MEL-28 melanoma -90.2%

Clc1nccc2c(-c3csc(-c4c[nH]c5ccc(Br)cc45)n3)c[nH]c12
active: HCT-15 colon -49.4% | HT29 colon 5.95% | U251 CNS -2.09% | LOX IMVI melanoma -31.9% | SK-MEL-28 melanoma -8.62%
inactive: SNB-75 CNS 21% | SNB-19 CNS 44.6% | PC-3 prostate 19.9% | SK-MEL-5 melanoma 47.2% | UACC-62 melanoma 17%

COc1ccc(C/C(C)=C(/c2ccc(OCCN3CCCCCC3)cc2)c2ccc(OC(=O)c3ccccc3)cc2)cc1
inactive: HCT-15 colon 100% | HT29 colon 89.9% | SNB-75 CNS 110% | SNB-19 CNS 102% | U251 CNS 107% | PC-3 prostate 101% | SK-MEL-5 melanoma 109% | UACC-62 melanoma 99.1% | LOX IMVI melanoma 90.7% | SK-MEL-28 melanoma 106%

C=C1C(=O)O[C@H]2[C@H]1CC/C(COC(=O)NCCCCNC(=O)OC/C1=C/CC[C@@]3(C)O[C@H]3[C@H]3OC(=O)C(=C)[C@@H]3CC1)=C\CC[C@@]1(C)O[C@@H]21
inactive: HCT-15 colon 81.6% | SNB-75 CNS 49.5% | SNB-19 CNS 90.9% | U251 CNS 73.6% | PC-3 prostate 67.7% | SK-MEL-5 melanoma 76.8%
active: HT29 colon 5.38% | UACC-62 melanoma -20.8% | LOX IMVI melanoma -22.5% | SK-MEL-28 melanoma -10.1%

O=C(Nc1cc(C(F)(F)F)cc(C(F)(F)F)c1)c1cc(Cl)ccc1O
active: HCT-15 colon -39.7% and -24.9% | HT29 colon 0.709% and 1.2% | SNB-75 CNS -64.9% and -39.3% | U251 CNS -5.01% and -11.5% | PC-3 prostate 5.05% and -0.956% | SK-MEL-5 melanoma -70.3% | UACC-62 melanoma -56% and -42.8% | LOX IMVI melanoma -62.1% and -58.6% | SK-MEL-28 melanoma -33.4% and -22.4%
5.13% (active) and 12.9% (inactive): SNB-19 CNS

c1ccc(-c2cc(-c3cc(-c4ccccc4)on3)no2)cc1
inactive: HCT-15 colon 17.5% | HT29 colon 21.2% | SNB-75 CNS 123% | SNB-19 CNS 101% | U251 CNS 73.8% | PC-3 prostate 128% | SK-MEL-5 melanoma 101% | UACC-62 melanoma 89.7% | LOX IMVI melanoma 69.2% | SK-MEL-28 melanoma 102%

CN1C(=O)N(C)C2(c3ccccc3)N(CC(=O)Nc3ccccc3O)C(=O)NC12c1ccccc1 (stereo not given)
inactive: HCT-15 colon 103% | HT29 colon 111% | SNB-75 CNS 74.3% | SNB-19 CNS 100% | U251 CNS 105% | PC-3 prostate 90.3% | SK-MEL-5 melanoma 101% | UACC-62 melanoma 91% | LOX IMVI melanoma 96.8% | SK-MEL-28 melanoma 123%

COc1ccc(-c2c[nH]c(C(=O)O)c2-c2cc(OC)c(OC)c(OC)c2)cc1
active: SNB-75 CNS -15.5%
inactive: HCT-15 colon 31.7% | HT29 colon 14.7% | SNB-19 CNS 41.3% | U251 CNS 49.5% | PC-3 prostate 32.8% | SK-MEL-5 melanoma 19.2% | UACC-62 melanoma 37.7% | LOX IMVI melanoma 47.2% | SK-MEL-28 melanoma 61.7%

COc1cccc(NC(=O)c2sc3nc(C)c(C(O)c4ccccc4)cc3c2N)c1 (stereo not given)
inactive: HCT-15 colon 14.6% | HT29 colon 13.3% | SNB-75 CNS 54.2% | SNB-19 CNS 27.6% | PC-3 prostate 23.5% | UACC-62 melanoma 32% | LOX IMVI melanoma 36.1% | SK-MEL-28 melanoma 64.9%
active: U251 CNS 8.92% | SK-MEL-5 melanoma -17.2%

COc1ccc(CN2CCc3c(Cl)nc(N)nc3C2=O)c(OC)c1
inactive: SNB-19 CNS 33.9% [100 µM] | PC-3 prostate 12% [100 µM]
active: HCT-15 colon -36.7% [100 µM] | HT29 colon -4.88% [100 µM] | SNB-75 CNS 4.5% [100 µM] | U251 CNS 4.76% [100 µM] | SK-MEL-5 melanoma -55.7% [100 µM] | UACC-62 melanoma -24.5% [100 µM] | LOX IMVI melanoma -29.7% [100 µM] | SK-MEL-28 melanoma -56.1% [100 µM]

CCCO/N=C/c1ccccn1
inactive: HCT-15 colon 106% and 103% | HT29 colon 96.8% and 93.4% | SNB-75 CNS 85.2% and 85.5% | SNB-19 CNS 97.8% and 105% | U251 CNS 103% and 101% | PC-3 prostate 117% and 96.1% | SK-MEL-5 melanoma 104% and 108% | UACC-62 melanoma 99.2% and 108% | LOX IMVI melanoma 108% and 98.5% | SK-MEL-28 melanoma 107% and 99.4%

O=C1CCCCN1CCCCC#Cc1cccc(C#Cc2cccnc2)c1
inactive: HCT-15 colon 44.7% | HT29 colon 86.5% | SNB-75 CNS 79.5% | SNB-19 CNS 78.3% | U251 CNS 72.4% | PC-3 prostate 61.5% | SK-MEL-5 melanoma 62.6% | UACC-62 melanoma 36.3% | LOX IMVI melanoma 95.8% | SK-MEL-28 melanoma 107%

COc1ccc(/C=C/C(=O)c2cc3c(N)c(C(=O)Nc4ccccc4)sc3nc2C)cc1
active: HCT-15 colon 5.97% | HT29 colon -3.68% | SNB-19 CNS 1.78% | U251 CNS 1.52% | SK-MEL-5 melanoma 4.63% | LOX IMVI melanoma 2.65%
inactive: SNB-75 CNS 11.9% | PC-3 prostate 17.1% | UACC-62 melanoma 22.9% | SK-MEL-28 melanoma 52%

Cc1ccc(-c2nc([P+](c3ccccc3)(c3ccccc3)c3ccccc3)c(Nc3ccccc3)o2)cc1
active: HCT-15 colon 1.96% | HT29 colon -2.08% | SNB-75 CNS -31.6% | SNB-19 CNS 2.16% | U251 CNS -16.2% | PC-3 prostate 4.11% | SK-MEL-5 melanoma -87.4% | UACC-62 melanoma -25.8% | LOX IMVI melanoma -8.29% | SK-MEL-28 melanoma -42.3%

Cc1cc2nc(C(Cl)Cl)nc(-c3ccc(Cl)cc3)n2n1
active: HCT-15 colon -20.4% | HT29 colon 2.12% | SNB-75 CNS -22.7% | U251 CNS 4.15%
inactive: SNB-19 CNS 12.6% | PC-3 prostate 16.1% | SK-MEL-5 melanoma 41.2% | UACC-62 melanoma 48.5% | LOX IMVI melanoma 48.4% | SK-MEL-28 melanoma 18.5%

COC(=O)/C=C1/SC(=Nc2ccc([N+](=O)[O-])cc2)N(CCc2c[nH]c3ccccc23)C1=O
inactive: HCT-15 colon 29.9% | HT29 colon 51.8% | SNB-75 CNS 84.3% | SNB-19 CNS 69.2% | U251 CNS 46.9% | PC-3 prostate 63.4% | SK-MEL-5 melanoma 84.9% | UACC-62 melanoma 51% | SK-MEL-28 melanoma 76.8%
active: LOX IMVI melanoma -9.3%

Nc1ncnc2c1C(c1ccc([N+](=O)[O-])cc1)c1sc3c(F)cccc3c1O2 (stereo not given)
inactive: HCT-15 colon 102% | HT29 colon 112% | SNB-75 CNS 97% | SNB-19 CNS 102% | U251 CNS 92.4% | PC-3 prostate 91.6% | SK-MEL-5 melanoma 98.4% | UACC-62 melanoma 81% | LOX IMVI melanoma 84.2% | SK-MEL-28 melanoma 106%

CC(=O)OC[C@]12CCC(C)(C)C=C1[C@H]1CC[C@@H]3[C@@]4(C)CCCNC(C)(C)[C@@H]4CC[C@@]3(C)[C@]1(C)CC2
inactive: HCT-15 colon 89.6% | HT29 colon 31.6% | SNB-75 CNS 71.8% | SNB-19 CNS 53.4% | U251 CNS 35.3% | PC-3 prostate 37% | UACC-62 melanoma 34.4% | LOX IMVI melanoma 72.5% | SK-MEL-28 melanoma 59.1%
active: SK-MEL-5 melanoma 9.31%

O=C1OCC2=C1C(c1cccc(C(F)(F)F)c1)c1cc3c(cc1N2CCO)OCCO3 (stereo not given)
active: HT29 colon 3.94%
inactive: HCT-15 colon 14.1% | SNB-75 CNS 42.4% | SNB-19 CNS 23.4% | U251 CNS 14.7% | PC-3 prostate 26.2% | SK-MEL-5 melanoma 22.9% | UACC-62 melanoma 39.9% | LOX IMVI melanoma 37.4% | SK-MEL-28 melanoma 50%

COc1cc(-c2nc3occn3c2-c2ccnc(NCCCNS(=O)(=O)c3ccc(O)cc3)n2)ccc1F
inactive: HCT-15 colon 114% | HT29 colon 66.4% | SNB-75 CNS 97.6% | SNB-19 CNS 124% | U251 CNS 108% | PC-3 prostate 94.6% | SK-MEL-5 melanoma 62.8% | UACC-62 melanoma 21% | LOX IMVI melanoma 55.6% | SK-MEL-28 melanoma 27.7%

COc1ccc(-c2csc(NC(=O)CN3CCN(CCO)CC3)n2)cc1NS(=O)(=O)c1cccc2c(N(C)C)cccc12
active: LOX IMVI melanoma -57.9% | SK-MEL-28 melanoma -2.57%
inactive: HCT-15 colon 39.6% | HT29 colon 20.1% | SNB-75 CNS 78.2% | SNB-19 CNS 74.3% | U251 CNS 29.5% | PC-3 prostate 72.7% | SK-MEL-5 melanoma 58.5% | UACC-62 melanoma 89%

C=C(C)[C@@H]1CC[C@]2(C(=O)N3CCN(C)CC3)CC[C@]3(C)[C@H](CC[C@@H]4[C@@]5(C)CC(CCCNC(C)=O)(CCCNC(C)=O)[C@H](OC(C)=O)C(C)(C)[C@@H]5CC[C@]43C)[C@@H]12
inactive: HCT-15 colon 86.8% | HT29 colon 83% | SNB-75 CNS 89.2% | SNB-19 CNS 99% | U251 CNS 98.2% | PC-3 prostate 74.9% | SK-MEL-5 melanoma 91.5% | UACC-62 melanoma 99.3% | LOX IMVI melanoma 97.8% | SK-MEL-28 melanoma 103%

O=S(=O)(Nc1ccc(F)cc1)c1ccc(-c2cnc(C3CC3)o2)cc1
active: HT29 colon 7.98% | SNB-75 CNS 0.813%
inactive: HCT-15 colon 19.9% | SNB-19 CNS 29.7% | U251 CNS 21% | PC-3 prostate 31.2% | SK-MEL-5 melanoma 25.5% | UACC-62 melanoma 27.5% | LOX IMVI melanoma 51.5% | SK-MEL-28 melanoma 56.2%
